Several values for one entry are separate records, joined by “and”; a condition that tells them apart may be missing. Identical values can stand only once. About 17,000 (5.5%) of roughly 310,000 compounds were called active. Inconclusive results (about 11%) are left out. Calls come from the whole dose curve; as a rule, active = well fitted inhibition curve with a large enough effect; inconclusive = small, poorly fitted or top-dose-only effect, or effect the other way; inactive = no such curve, though single readings can be large or run the other way. The full list was thinned out, with actives kept by preference. Where a structure was tested more than once in an assay, its records may differ in their call.
Target: Nuclear receptor ROR-gamma (Mus musculus) (UniProt P51450)
Sequence (P51450 whole entry, looked up): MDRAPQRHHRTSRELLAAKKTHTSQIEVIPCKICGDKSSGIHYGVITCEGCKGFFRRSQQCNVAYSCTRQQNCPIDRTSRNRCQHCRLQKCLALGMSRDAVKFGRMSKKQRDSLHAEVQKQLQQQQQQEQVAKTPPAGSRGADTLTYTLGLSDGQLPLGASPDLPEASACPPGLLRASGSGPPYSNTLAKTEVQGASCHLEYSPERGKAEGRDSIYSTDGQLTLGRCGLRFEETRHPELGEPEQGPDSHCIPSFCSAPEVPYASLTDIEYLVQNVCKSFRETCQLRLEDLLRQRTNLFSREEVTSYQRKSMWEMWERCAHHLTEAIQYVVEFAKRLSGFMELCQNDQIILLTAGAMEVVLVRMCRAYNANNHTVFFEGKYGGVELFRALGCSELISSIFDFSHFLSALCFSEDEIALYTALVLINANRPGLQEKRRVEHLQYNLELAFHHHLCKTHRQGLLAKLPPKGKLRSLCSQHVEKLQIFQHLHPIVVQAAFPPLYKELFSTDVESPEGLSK
Experiment: qHTS for inhibitors of ROR gamma transcriptional activity; note: nearly all actives have a fitted effect of over 60% in size
Conditions: Drosophila S2 Gal4-RORgamma UAS-luciferase reporter, 20 h; series mostly up to 53.6 µM; activity change, negative = inhibition: at the top concentration
Procedure, shortened: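 Schneider cells (Drosophila), stable Gal4 DBD–ROR gamma + UAS-luc; 1 hr cmpd preincubation; Cu2+ induction 700 uM final; 20 hr ambient; luminescence.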
% is set by controls: 0 for no effect and ±100 for the full control effect; potency is the fitted concentration of half-maximal effect.

Row | SMILES | activity change, negative = inhibition | Potency
1 | CCOC(=O)/C(C#N)=C/c1ccc(N2CCCCC2)cc1 | 41.1% (inactive) | 
2 | Cc1ccc(C(=O)Nc2ccc(NC(=O)c3cccs3)cc2)c(C)c1 | -39.8% (inactive) | 
3 | Cc1ccc(C(C(=O)NCC2CCCO2)N(C(=O)c2snc(C(N)=O)c2N)c2ccc(C(C)C)cc2)o1 (stereo not drawn) | 40.4% (inactive) | 
4 | Cn1nccc1C(=O)NC1CCCc2c1cnn2-c1ccc(F)cc1F (stereo not drawn) | -27% (inactive) | 
5 | c1ccc2c(c1)OCC(c1nn3cnnc3s1)O2 (stereo not drawn) | 16.7% (inactive) | 
6 | COc1ccc(OC)c(S(=O)(=O)n2c([N+](=O)[O-])cnc2C)c1 | -5.1% (inactive) | 
7 | Cc1cccc(C(=O)OCC(=O)Nc2ccc(F)cc2)c1 | -5.24% (inactive) | 
8 | CCCCN(CCCC)CCNC(=O)CN1C(=O)COc2ccc(S(=O)(=O)N3CCOCC3)cc21 | -12.1% (inactive) | 
9 | O=C(COC(=O)c1ccccn1)Nc1cccc2ccccc12 | -8.28% (inactive) | 
10 | COc1ccc(CCn2c(-c3ccco3)nc3nc4ccccc4nc32)cc1OC | -7.43% [at 10 µM] (inactive) | 
11 | CC(C)[C@H](NC(=O)N1c2ccccc2NC(=O)[C@@H]1C(C)C)C(=O)N[C@H](C(=O)O)c1ccccc1 | -2.3% (inactive) | 
12 | O=C(N/N=C\C1CC=CCC1)c1ccc(Br)o1 (stereo not drawn) | -8.11% (inactive) | 
13 | O=C(O)c1cc(S(=O)(=O)N(Cc2ccccc2)c2cccc(C(F)(F)F)c2)ccc1Cl | 10.3% (inactive) | 
14 | CC1(C(=O)O)CCC(C(=O)Nc2ccc(Cl)c(Cl)c2)C1(C)C (stereo not drawn) | -9.86% (inactive) | 
15 | CCS(=O)(=O)N1CCC(N2CCN(c3ccccc3)CC2)CC1 | 5.83% (inactive) | 
16 | COCCOC(=O)C1=C(C)N=c2s/c(=C\c3cccs3)c(=O)n2C1c1cccs1 (stereo not drawn) | 17.2% (inactive) | 
17 | CCN1CCN(c2ccc(NC(=O)c3cnccn3)cc2)CC1 | -33.7% (inactive) | 
18 | Cc1ccc2cc3cc(C(=O)N4CCCCCC4)oc3nc2c1 |  | 10 µM (active)
19 | COc1ccc(CNC(=O)CSc2n[nH]c(N)n2)cc1OC | -19.3% (inactive) | 
20 | COCCn1c(=S)[nH]c2cc(C(=O)NCCc3ccc(OC)c(OC)c3)ccc2c1=O | -10.7% (inactive) | 
21 | COc1cccc2sc(NNC(=O)c3nc4ccccc4s3)nc12 |  | 3.55 µM (active)
22 | COc1ccc(CNC(=O)COc2cccnc2[N+](=O)[O-])cc1 | 22.2% (inactive) | 
23 | CC1(C)Cc2c(sc(NC(=O)C(=O)NCC3CCCO3)c2C(=O)O)CO1 (stereo not drawn) | -26% (inactive) | 
24 | CCc1ccc(-c2nn(-c3ccccc3)cc2CSC(=N)N)cc1 |  | 11.2 µM (active)
25 | COc1ccc(CNC(=O)C(c2ccc(O)cc2)N(Cc2ccco2)C(=O)c2snc(C(N)=O)c2N)cc1 (stereo not drawn) | 42.5% (inactive) | 
26 | N#CC1=C(N)C(C#N)(C#N)[C@H](c2ccsc2)[C@H]2COCC=C12 |  | 17.8 µM (active)

Row | SMILES | activity change, negative = inhibition | Potency
27 | COC(=O)c1c(NC(=O)C2CC(C)=C(C)CC2C(=O)O)sc2c1CCCCC2 (stereo not drawn) | 36.4% (inactive) | 
28 | OCCNc1nc2ccccc2[nH]1 | -8.36% (inactive) | 
29 | CCC(CC)c1nnc(NC(=O)C2CCN(C(=O)c3ccco3)CC2)s1 | 35.8% (inactive) | 
30 | Cc1nnc(NC(=O)CSc2nccn2-c2cccc(C)c2C)s1 |  | 10 µM (active)
31 | COCC1CCN(C(=O)c2ccc3oc(Cc4ccccc4)nc3c2)C1 (stereo not drawn) | 8.76% (inactive) | 
32 | COc1ccc(C2c3[nH]c4ccccc4c3CCN2CCCn2cccn2)cc1C (stereo not drawn) | -4.28% (inactive) | 
33 | O=C(/C=C/c1ccccc1[N+](=O)[O-])OC1CCCCC1=O (stereo not drawn) | 27.5% (inactive) | 
34 | COC(=O)N(NC(=O)C(O)(C(C)C)C(C)C)c1ccccc1 | 14.2% (inactive) | 
35 | COc1cccc(Cn2cc(/C=N/NC(=O)c3cc(O)cc(O)c3)c3ccccc32)c1 | -0.821% (inactive) | 
36 | Cc1cccc(CS(=O)(=O)c2ncc(Cl)c(C(=O)Nc3ccc(F)cc3)n2)c1 |  | 6.31 µM (active)
37 | Fc1ccc(Br)cc1/C=N/n1cnnc1 | -8.64% (inactive) | 
38 | Cc1c(C)c(C)c(S(=O)(=O)NCCc2ccccn2)c(C)c1C | -20.7% (inactive) | 
39 | N#Cc1ccc(S(=O)(=O)NCC(=O)OCC(=O)NCCc2ccccc2)cc1 | -1.08% (inactive) | 
40 | COC(=O)C1=C(C)N(C)C(=S)NC1c1ccccc1 (stereo not drawn) | -2.63% (inactive) | 
41 | Cn1c(=O)c2c(SCC(=O)NCC3CCCO3)nc(CC(C)(C)C)nc2n(C)c1=O (stereo not drawn) | 1.36% (inactive) | 
42 | COc1ccc(S(=O)(=O)NNC(=O)Nc2ccc(C)cc2)c(OC)c1 | -9.69% (inactive) | 
43 | COc1ccc(OCCCCN2CCC(C)CC2)cc1 | 3.61% (inactive) | 
44 | Cc1cc(C)nc(Nc2n[nH]c(-c3ccccc3N)n2)n1 |  | 10 µM (active)
45 | Cc1ccccc1C(=O)NC(=S)Nc1ccc(N2CCN(C(=O)c3ccccc3)CC2)cc1 |  | 22.4 µM (active)
46 | Cc1cc2c(=O)n(CC(=O)NCC(=O)Nc3ccc(C(C)C)cc3)cnc2s1 | -16.7% (inactive) | 
47 | CCn1c(SCc2cccc(C(=O)O)c2)nnc1-c1ccc(Cl)cc1 | -0.312% (inactive) | 
48 | O=C(N/C(=C\c1ccc([N+](=O)[O-])cc1)C(=O)N1CCOCC1)c1cccc(Br)c1 | 18.2% (inactive) | 
49 | COc1ccc(C(=O)NNS(=O)(=O)c2ccc(C)cc2)cc1 | -13.6% (inactive) | 
50 | CCc1ccc(NC(=O)Cn2nc(C)c([N+](=O)[O-])c2C)cc1 | 22.5% (inactive) | 
51 | O=C1CCC(C(=O)N2CCN(c3ccccc3Cl)CC2)CN1CC1CCCCC1 (stereo not drawn) | 34.9% (inactive) | 
52 | COc1ccc(NC(=O)CNC(=O)Cc2ccccc2)cc1OC | 0.651% (inactive) | 

Row | SMILES | activity change, negative = inhibition | Potency
53 | CC(C)NS(=O)(=O)c1ccc(OCC(=O)NC2CCCCCC2)cc1 | -17.8% (inactive) | 
54 | CCOc1ccc(C(=O)NC(=S)Nc2ccc(N3CCOCC3)c(Cl)c2)cc1[N+](=O)[O-] |  | 3.16 µM (active)
55 | Cc1nn(CC(=O)NCCc2ccccc2)c(=O)c2cc3occc3n12 | 19.9% (inactive) | 
56 | O=C(OC1CCOC1=O)c1ccc(-c2nc3ccccc3s2)s1 (stereo not drawn) |  | 3.55 µM (active)
57 | COc1cc(/C=N/Nc2ccc(C)cc2)cc(Br)c1O | 5.16% (inactive) | 
58 | Cc1ccn(CC(=O)N2N=C(C(F)F)CC2(O)C(F)F)n1 (stereo not drawn) | -2.3% (inactive) | 
59 | N#Cc1ccc(C(=O)Nc2cccc3cccnc23)c(F)c1 | -2.31% (inactive) | 
60 | COCCN1C(=O)N[C@@H](CCc2ccccc2)[C@H](C(C)=O)[C@H]1C | 21.6% (inactive) | 
61 | COc1ccc(/C=N/NC(=O)c2cccc(C(F)(F)F)c2)cc1 |  | 12.6 µM (active)
62 | COc1ccc(S(=O)(=O)NCCOc2ccccc2)cc1F | 29.1% (inactive) | 
63 | CC1=CC(C)(C)Nc2ccc(OC(=O)CN3C(=O)C4CCCCC4C3=O)cc21 (stereo not drawn) |  | 4.47 µM (active)
64 | CC(=O)Nc1c2c(nn1-c1ccc(C)cc1C)CS(=O)C2 (stereo not drawn) | -12.4% (inactive) | 
65 | COC(=O)/C=C\C(=O)Nc1cccc([N+](=O)[O-])c1 |  | 3.16 µM (active)
66 | Cc1ccc(NC(=O)CSc2cccc3cccnc23)c(C)c1 |  | 10 µM (active)
67 | O=C(N/N=C/c1ccccn1)C12CC3CC(CC(C3)C1)C2 |  | 2.82 µM (active)
68 | COc1c(O)cc2oc(-c3ccc(O)c(O)c3)cc(=O)c2c1O |  | inactive and 12.6 µM (active)
69 | Cc1cc2oc(=O)cc(CN(C)Cc3ccc(OC(F)F)cc3)c2cc1Cl | 146% (inactive) | 
70 | C[C@H](NC(=O)c1nc[nH]c1C(=O)NCC(=O)OC(C)(C)C)C(=O)OCc1ccccc1 |  | 11.2 µM (active)
71 | OC(c1ccc(Cl)cc1)C(CN1CCOCC1)c1ccccc1 (stereo not drawn) | 3.28% (inactive) | 
72 | CC(=O)c1cccc(NC(=O)c2cc(C)nn2-c2ccccc2)c1 | 4.29% (inactive) | 
73 | COc1ccc(N2CCN(C(=O)c3ccc(N4CCCCS4(=O)=O)cc3)CC2)cc1 | 29.1% (inactive) | 
74 | Fc1ccc(COc2cccc(-c3n[nH]c(=S)o3)c2)cc1 |  | 11.2 µM (active)
75 | O=C(Cn1ccc2cc(S(=O)(=O)N3CCCC3)ccc21)NCc1ccccc1 | 4.66% (inactive) | 
76 | COc1ccccc1CCNS(=O)(=O)c1cc2c3c(c1)C(C)C(=O)N3CCC2 (stereo not drawn) | 13.9% (inactive) | 
77 | Cc1ccnc(N2C(=O)c3ccc([N+](=O)[O-])cc3C2=O)c1 | -16.3% (inactive) | 
78 | COc1cc(OC)c(S(=O)(=O)Nc2ccccc2C(=O)O)cc1S(=O)(=O)Nc1ccccc1C(=O)O | 21.8% (inactive) | 

Row | SMILES | activity change, negative = inhibition | Potency
79 | O=C(NCc1cccs1)c1ccc(Br)o1 | 5.95% (inactive) | 
80 | COc1ccccc1N1CC(C(=O)Nc2nnc(SCC(=O)NC(C)C)s2)CC1=O (stereo not drawn) | -15.7% (inactive) | 
81 | COc1cccc(C(=O)Nc2nc3ccc(S(C)(=O)=O)cc3s2)c1 |  | 7.94 µM (active)
82 | COc1ccccc1C(=O)NC(=S)Nc1ccccc1N1CCCCC1 |  | 3.98 µM (active)
83 | COc1ccc2c(c1)OC(O)(C(F)(F)C(F)F)CC2=O (stereo not drawn) |  | 12.6 µM (active)
84 | O=C(CCc1nnc2ccc(NCc3ccccc3Cl)nn12)NCC1CCN(C2CCCC2)C1 (stereo not drawn) | 0.106% (inactive) | 
85 | CCc1ccc(N(C(=O)c2csnn2)C(C(=O)NC2CCCCC2)c2cccnc2)cc1 (stereo not drawn) | 15.8% (inactive) | 
86 | CCCCCNC(=O)C1c2ccccc2Oc2ccccc21 | -9.9% (inactive) | 
87 | O=C(Nc1ccncc1)c1ccc([N+](=O)[O-])cc1Cl | -3.39% (inactive) | 
88 | Cc1ccccc1N/C(SCc1ccc(Cl)cc1)=C(/C#N)C(N)=O | 33.9% (inactive) | 
89 | CSCC[C@H](NC(=O)N1CCn2c1nc1ccccc12)C(=O)NCc1ccc2c(c1)OCO2 | 3.15% (inactive) | 
90 | COC(=O)C1(O)CC(C(C)C)=NN1C(=O)c1ccc(Cl)cc1 (stereo not drawn) |  | 10 µM (active)
91 | O=C(Nc1ccccc1C(=O)Nc1ccncc1)c1ccc([N+](=O)[O-])cc1 | 25.4% (inactive) | 
92 | C=CCn1c(SCC(=O)CC(=O)OCC)nc2cc(C(=O)N3CCC(C(N)=O)CC3)ccc2c1=O | 15% (inactive) | 
93 | Cc1ccc(N=Nc2c(C)[nH]n(-c3ccccc3)c2=O)cc1 | 7.28% (inactive) | 
94 | O=C(c1cnn(-c2ccc(Cl)cc2)c1)c1ccccc1O | -38.1% (inactive) | 
95 | CN(CC1CCCO1)S(=O)(=O)c1ccc(C(=O)Nc2ccc([N+](=O)[O-])cc2)cc1 (stereo not drawn) | 13.7% (inactive) | 
96 | C#CC(C)(C)NC(=O)c1cnc(-c2ccccc2)nc1-c1ccccc1 | -14.4% (inactive) | 
97 | c1ccc2c(c1)CCc1snnc1-2 | -4.13% (inactive) | 
98 | CCCCOc1ccc(-c2nnc(-c3ccco3)o2)cc1 | -32.9% (inactive) | 
99 | Cc1cc(C)nc(SC(C)C(=O)N/N=C/c2cccs2)n1 (stereo not drawn) | 14.8% (inactive) | 
100 | Cc1cc(NC(=O)[C@H](C)NC(=O)c2ccco2)ccc1Br | 2.23% (inactive) | 
101 | COc1ccc(C(CNC(=O)c2cc3c(s2)CCCC3)N2CCOCC2)cc1 (stereo not drawn) | -19.1% (inactive) | 
102 | COc1ccc(Nc2nc(=O)[nH]nc2C)cc1 | -0.69% (inactive) | 
103 | S=C(NCc1ccc(Cl)cc1)NC12CC3CC(CC(C3)C1)C2 |  | 2 µM (active)

Source: PubChem BioAssay AID2551 (National Center for Advancing Translational Sciences (NCATS), 2010)
